# Source: PubChem BioAssay (EPA / NIEHS)
# Calls of active or inactive are those of the source. Rule for the calls: active = hit-call score of the fitted dose curve at least 0.9, where 1 is the maximum; inactive = score below 0.9.
# Read-out: Cyclin D2 (CCND2), CCND2 (gene 894)
# Assay: LTEA_HepaRG_CCND2: Life Technologies and Expression Analysis (LTEA) Assay for Cyclin D2 (CCND2) using HepaRG (AID 2283449);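 note: CCND2 transcript measured by TaqMan qRT-PCR and normalised to three housekeeping genes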
# Details: mRNA level, 48 h; actives raise or lower the signal
# Protocol: LTEA_HepaRG is a cell based, multiplexed-readout assay that uses HepaRG, a human liver cell line, with measurements taken at 48 hours after chemical dosing on a 96-well plate.LTEA_HepaRG_CCND2 is one of 102 assay component(s) measured in the LTEA HepaRG cell culture assay. It is a marker of Cell proliferation, survival, death.Data from the assay component LTEA_HepaRG_CCND2 was analyzed into 1 endpoint. This assay endpoint, LTEA_HepaRG_CCND2, was analyzed with bidirectional fitting relative to DMSO as the negative control and baseline of activity. Using a type of inducible reporter, measures of mRNA induction for gain or loss-of-signal activity can be used to understand regulation of transcription factor activity. To generalize the intended target to other relatable targets, this assay endpoint is annotated to the cell cycle intended target family, where the subfamily is Cell proliferation, survival, death.
# A total of 1060 chemcials from the ToxCast library were tested in eight-point concentration-response experiments. Cell culture and cytotoxicity assays were conducted at Thermo Fisher Scientific's Custom Services facility (Madison, WI). A single lot of human HepaRG cells (Thermo Fisher Scientific, Frederick, MD) was used for the cell culture experiments. 96-well format collagen type I coated plates of human HepaRG cells were prepared using established methods. Briefly, cryopreserved HepaRG cells were thawed, plated at a density of approximately 100,000 cells/well in HepaRG Thaw, Plate, and General Purpose media (HPRG770, Thermo Fisher Scientific), and incubated for 48 hours. 0.5% DMSO was selected as vehicle control to balance the requisite need of DMSO in HepaRG cultures to maintain differentiation (for example, baseline metabolism, proportions of hepatocytes vs. cholangiocytes), while enabling further hepatic receptor pathway activation (for example, PXR and CAR) in response to chemical exposure. 48 hours after plating, the culture medium was replaced with HepaRG Serum-Free Incudtion Media. Cells were exposed to each test chemical in duplicate and maintained in CO2 incubators for another 48 hours. Chemical plates were thawed to room temperature and 200x concentrations of treatment groups were prepared. 8-point conentration-reponse curves were made with the highest exposure at 100 uM, followed by half-log dilutions, all in 0.5% DMSO. Each test plate contained variouse controls, induction positive controls (1mM phenobarbital), cytotoxicity positive controls ([…] aflatoxin B1), vehicle controls (0.5% DMSO), and total lysis controls (0.5% DMSO). Cell morphology images were taken using an Essen IncuCyte FLR automated microscope, with six 96-well plates imaged in about 24 minutes. Images were captured and exported and JPEG files. Spent culture media was transfered to black-well plates for the LDH assay, and remaining media was sorted at -80 C for later use. Cells were treated with RLT buffer and frozen until shipped for gene expression analysis. Total RNA was isolated from the cell suspension in 75 uL of Buffer RLT (Qiagen, Germantown, MD 20874) by Quintiles/Expression Analysis (Durham, NC) using a custom isolation procedure. Total RNA from each plate well was transferred to a preamplification plate. Fluidigm's 96.96 Dynamic ArrayTM (Fluidigm, Amsterdam, the Netherlands) technology was used for gene expression analyses by quantitative reverse transcription polymerase chain reaction (qRT-PCR, performed by Quintiles/Expression Analysis, Durham, NC)89. Standard TaqManTM Assays (Applied Biosystems/ThermoFisher Scientific, Foster City, CA) were used to assess the expression of 93 genes selected based on their selectivity and sensitivity to important hepatic receptors known to be modulated by environmental chemicals; importance in human hepatocyte functionality; and hepatotoxicity. […]
SMILES,outcome,AC50
Clc1cccc(C(Cl)(Cl)Cl)n1,inactive,
Nc1c(Cl)c(F)nc(OCC(=O)O)c1Cl,inactive,
O=C(Nc1ccccc1-c1ccc(Cl)cc1)c1cccnc1Cl,inactive,
Nc1cnn(-c2ccccc2)c(=O)c1Cl,inactive,
CSC(=O)c1c(C(F)F)nc(C(F)(F)F)c(C(=O)SC)c1CC(C)C,inactive,
COc1cc(OC)nc(NC(=O)NS(=O)(=O)c2ncccc2OCC(F)(F)F)n1,,223 nM (active)
CCOP(=O)(OCC)Oc1nc(Cl)c(Cl)cc1Cl,inactive,
CCCCC(O)(Cn1cncn1)c1ccc(Cl)cc1Cl (stereo not given),inactive,
CCOc1cc(C(C)(C)C)ccc1C1COC(c2c(F)cccc2F)=N1 (stereo not given),inactive,
Cc1cnc(C2=NC(C)(C(C)C)C(=O)N2)c(C(=O)O)c1 (stereo not given),inactive,
N#CN=C1SCCN1Cc1ccc(Cl)nc1,inactive,
Nc1c(Cl)c(Cl)nc(C(=O)O)c1Cl,inactive,
COCc1cnc(C2=NC(C)(C(C)C)C(=O)N2)c(C(=O)O)c1 (stereo not given),inactive,
C=CCOC(=O)C(C)(C)OC(=O)c1cc(-n2c(=O)cc(C(F)(F)F)n(C)c2=O)ccc1Cl,inactive,
N#Cc1c[nH]cc1-c1cccc2c1OC(F)(F)O2,inactive,
Cc1nc(N(C)C)nc(OC(=O)N(C)C)c1C,inactive,
Cn1c(-c2ccccc2)cc(-c2ccccc2)[n+]1C,inactive,
CN=C=S,inactive,
CC1(C)C(C(=O)OC(C#N)c2cccc(Oc3ccccc3)c2)C1(C)C (stereo not given),inactive,
CCC(C)n1c(=O)[nH]c(C)c(Br)c1=O (stereo not given),inactive,

SMILES,outcome,AC50
CC(C)=CC1C(C(=O)OCc2coc(Cc3ccccc3)c2)C1(C)C (stereo not given),inactive,
COC(=O)c1c(C(F)F)nc(C(F)(F)F)c(C2=NCCS2)c1CC(C)C,inactive,
CCN(CC)c1nc(C)cc(OP(=S)(OC)OC)n1,inactive,
Cc1c(COC(=O)[C@@H]2[C@H](/C=C(\Cl)C(F)(F)F)C2(C)C)cccc1-c1ccccc1,inactive,
Clc1nc(Cl)nc(Nc2ccccc2Cl)n1,inactive,
CCCN(CC)CC1COC2(CCC(C(C)(C)C)CC2)O1 (stereo not given),inactive,
CS(=O)(=O)c1ccc(C(=O)C2C(=O)CCCC2=O)c([N+](=O)[O-])c1,inactive,
CC(C)Nc1nc(Cl)nc(NC(C)C)n1,inactive,
COc1cc(Cl)c(OC)cc1Cl,inactive,
N#Cc1c(Cl)cccc1Cl,inactive,
COP(=S)(OC)SCn1nnc2ccccc2c1=O,inactive,
COC(=O)NS(=O)(=O)c1ccc(N)cc1,inactive,
COCC(=O)N(c1c(C)cccc1C)C(C)C(=O)OC (stereo not given),,81.5 nM (active)
COP(=S)(OC)Oc1ccc([N+](=O)[O-])c(C)c1,inactive,
COc1ccc(-c2ccccc2)cc1NNC(=O)OC(C)C,inactive,
COC(=O)N(C(=O)N1CO[C@@]2(C(=O)OC)Cc3cc(Cl)ccc3C2=N1)c1ccc(OC(F)(F)F)cc1,inactive,
CCOc1nc(F)cc2nc(S(=O)(=O)Nc3c(Cl)cccc3Cl)nn12,inactive,
CCOP(=S)(OCC)Oc1nc(Cl)n(C(C)C)n1,inactive,
CO/N=C(/C1=NOCCO1)c1ccccc1Oc1ncnc(Oc2ccccc2Cl)c1F,inactive,
CCCCC(C#N)(Cn1cncn1)c1ccc(Cl)cc1 (stereo not given),inactive,
